In PubChem BioAssay:
Activity calls are given as the source filed them.

How the values were obtained:
[1] = system: PRMT1 (protein arginine N-methyltransferase 1); assay: small molecules binding arginine methyltransferase PRMT1 – biochemical, small-molecule microarray, 635 nm fluorescence, primary screen (AID 1088); details: higher = more signal;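 also: binding of Prmt1 protein to compounds spotted on small-molecule microarray slides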
[2] = growth effects on S. cerevisiae YJM789 – YJM789 clinical isolate, OD600, 24 h, basal, primary screen (AID 1089); details: higher = more signal, called active from +8 up or from −8 down;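 also: growth of clinical yeast isolate S. cerevisiae YJM 789 seeded 1000 cells per well; test concentration not given here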
[3] = S. pombe growth modifiers, basal conditions – strain 972, OD600, 24 h, no modulator, primary screen (AID 1090);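 also: basal condition with compound alone and no growth modifier present; test concentration not given here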; details: S. pombe 972 growth, higher = more signal, called active from +8 up or from −8 down
[4] = budding yeast growth modifiers under rapamycin – strain BY4716, OD600, 96 h, primary screen (AID 1091); also: test concentration not given here; details: S. cerevisiae BY4716 + rapamycin, higher = more signal, called active from +8 up or from −8 down
[5] = target: Torsin-1A-interacting protein 2 (Homo sapiens) (UniProt Q8NFQ8); assay: small molecules binding lysate-expressed LULL1 – cell lysate, human LULL1 lysate, 635/667 nm fluorescence, primary screen (AID 1092); details: small-molecule microarray, hLULL1 lysate binding, 635 nm fluorescence; higher = more signal;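 also: probe is lysate of COS7 cells overexpressing human LULL1; score merges per-feature 667 nm fluorescence with signal-to-noise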
[6] = optical density change of DRC41 E. coli – strain DRC41, OD650, 24 h, E. coli filamentation project, primary screen (AID 1093);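 also: MC1000 strain lacking acrAB efflux and sulA so SOS filamentation is blocked; test concentration not given here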; details: E. coli DRC41 growth, higher = more signal, called active from +8 up or from −8 down
[7] = probe aLefty2 binding to arrayed compounds – biochemical, biotinylated probe, 635/667 nm fluorescence, primary screen (AID 1094); details: small-molecule microarray, higher = more signal;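 also: score merges spot fluorescence near 667 nm with spot signal-to-noise ratio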
[8] = system: Noggin (protein binding on small-molecule microarray); assay: small molecules binding Noggin protein – biochemical, 635/667 nm fluorescence, primary screen (AID 1095); details: 635 nm fluorescence, higher = more signal;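 also: score merges 667 nm feature fluorescence with signal to noise over triplicate slides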
[9] = target: Neurogenic locus notch homolog protein 3 (Homo sapiens) (UniProt Q9UM47); assay: small molecules binding NOTCH3 protein – biochemical, 635/667 nm fluorescence, primary screen (AID 1096); details: small-molecule microarray, 635 nm fluorescence, higher = more signal
[10] = probe aEGFR binding to arrayed compounds – biochemical, biotinylated probe, 635/667 nm fluorescence, primary screen (AID 1097); details: small-molecule microarray, higher = more signal;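 also: probe is a biotinylated anti-EGFR antibody binding compounds printed on slides; score combines fluorescence near 667 nm and signal to noise of each spot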

Chain of Torsin-1A-interacting protein 2 (Homo sapiens) (Q8NFQ8 whole entry, looked up): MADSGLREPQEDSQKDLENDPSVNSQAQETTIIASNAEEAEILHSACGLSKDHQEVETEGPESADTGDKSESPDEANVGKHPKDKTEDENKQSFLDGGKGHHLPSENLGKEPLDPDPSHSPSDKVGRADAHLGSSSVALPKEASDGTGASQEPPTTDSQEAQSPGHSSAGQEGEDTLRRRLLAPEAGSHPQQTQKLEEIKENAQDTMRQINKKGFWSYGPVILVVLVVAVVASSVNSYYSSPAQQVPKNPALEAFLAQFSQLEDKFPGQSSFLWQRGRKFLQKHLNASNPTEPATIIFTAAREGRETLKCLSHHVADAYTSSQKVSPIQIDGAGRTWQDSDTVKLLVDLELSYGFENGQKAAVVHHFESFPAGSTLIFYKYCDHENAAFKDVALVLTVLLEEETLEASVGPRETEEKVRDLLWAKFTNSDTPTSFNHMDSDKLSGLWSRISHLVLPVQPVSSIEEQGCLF
Chain of Neurogenic locus notch homolog protein 3 (Homo sapiens) (Q9UM47 whole entry, looked up): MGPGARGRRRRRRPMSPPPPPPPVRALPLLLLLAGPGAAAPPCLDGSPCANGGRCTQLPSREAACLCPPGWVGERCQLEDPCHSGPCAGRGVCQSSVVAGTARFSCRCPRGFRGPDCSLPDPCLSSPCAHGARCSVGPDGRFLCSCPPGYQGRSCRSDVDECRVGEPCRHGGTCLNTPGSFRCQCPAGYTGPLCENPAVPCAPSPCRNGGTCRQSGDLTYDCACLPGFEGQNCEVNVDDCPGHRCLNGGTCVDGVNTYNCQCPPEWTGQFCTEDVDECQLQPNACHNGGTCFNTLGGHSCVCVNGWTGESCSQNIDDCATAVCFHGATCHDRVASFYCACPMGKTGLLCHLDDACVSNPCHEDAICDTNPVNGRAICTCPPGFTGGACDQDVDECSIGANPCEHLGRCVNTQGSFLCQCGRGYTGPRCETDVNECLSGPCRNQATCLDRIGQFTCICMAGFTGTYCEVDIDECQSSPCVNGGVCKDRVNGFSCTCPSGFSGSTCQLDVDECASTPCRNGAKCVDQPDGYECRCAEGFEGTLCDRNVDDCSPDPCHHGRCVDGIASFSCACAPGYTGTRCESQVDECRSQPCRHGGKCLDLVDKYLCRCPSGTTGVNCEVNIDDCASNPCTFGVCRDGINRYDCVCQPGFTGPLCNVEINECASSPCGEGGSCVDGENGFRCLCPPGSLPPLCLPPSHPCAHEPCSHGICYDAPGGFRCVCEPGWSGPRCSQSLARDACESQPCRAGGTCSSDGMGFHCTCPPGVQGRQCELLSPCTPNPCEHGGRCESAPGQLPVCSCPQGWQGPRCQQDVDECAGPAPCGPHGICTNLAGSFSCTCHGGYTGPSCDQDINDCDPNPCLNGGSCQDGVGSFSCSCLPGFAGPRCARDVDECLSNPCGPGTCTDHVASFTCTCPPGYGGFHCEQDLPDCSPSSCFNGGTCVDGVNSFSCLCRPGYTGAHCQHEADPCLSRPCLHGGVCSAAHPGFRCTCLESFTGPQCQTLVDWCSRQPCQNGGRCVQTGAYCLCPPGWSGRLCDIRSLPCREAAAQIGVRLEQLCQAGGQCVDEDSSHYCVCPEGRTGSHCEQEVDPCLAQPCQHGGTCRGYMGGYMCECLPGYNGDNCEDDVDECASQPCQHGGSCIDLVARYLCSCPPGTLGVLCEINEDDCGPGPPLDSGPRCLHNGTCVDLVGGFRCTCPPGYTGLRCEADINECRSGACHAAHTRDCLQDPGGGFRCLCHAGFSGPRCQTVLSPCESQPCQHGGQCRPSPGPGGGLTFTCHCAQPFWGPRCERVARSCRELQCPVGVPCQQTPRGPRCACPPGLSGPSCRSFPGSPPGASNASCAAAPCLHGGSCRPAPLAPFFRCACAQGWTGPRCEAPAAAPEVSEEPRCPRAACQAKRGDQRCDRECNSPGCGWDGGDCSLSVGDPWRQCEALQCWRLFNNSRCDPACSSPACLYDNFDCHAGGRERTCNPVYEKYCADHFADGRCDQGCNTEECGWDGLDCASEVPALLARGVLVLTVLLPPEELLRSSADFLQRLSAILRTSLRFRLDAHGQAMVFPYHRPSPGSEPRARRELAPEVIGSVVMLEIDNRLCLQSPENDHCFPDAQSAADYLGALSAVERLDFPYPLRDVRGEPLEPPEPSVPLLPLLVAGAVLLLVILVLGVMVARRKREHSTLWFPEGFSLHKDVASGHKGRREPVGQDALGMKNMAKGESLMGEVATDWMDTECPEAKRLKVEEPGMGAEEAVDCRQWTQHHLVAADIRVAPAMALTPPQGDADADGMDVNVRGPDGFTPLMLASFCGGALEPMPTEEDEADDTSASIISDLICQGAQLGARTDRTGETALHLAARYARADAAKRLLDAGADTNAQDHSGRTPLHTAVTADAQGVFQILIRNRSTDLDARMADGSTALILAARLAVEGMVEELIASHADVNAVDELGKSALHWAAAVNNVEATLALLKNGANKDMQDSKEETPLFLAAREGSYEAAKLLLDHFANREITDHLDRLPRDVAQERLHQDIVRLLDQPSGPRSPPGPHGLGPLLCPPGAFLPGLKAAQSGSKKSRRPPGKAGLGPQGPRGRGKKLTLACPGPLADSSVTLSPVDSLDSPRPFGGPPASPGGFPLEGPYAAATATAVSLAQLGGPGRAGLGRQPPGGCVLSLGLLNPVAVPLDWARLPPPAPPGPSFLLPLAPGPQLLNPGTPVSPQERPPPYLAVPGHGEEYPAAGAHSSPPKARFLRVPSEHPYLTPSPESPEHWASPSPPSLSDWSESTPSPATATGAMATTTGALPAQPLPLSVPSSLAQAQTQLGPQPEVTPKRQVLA

Row | Compound | composite z-score [1] | z-score [2] | z-score [3] | z-score [4] | composite z-score [5] | z-score [6] | composite z-score [7] | composite z-score [8] | composite z-score [9] | composite z-score [10]
1 | CC(C)OC(=O)C=C1C[C@@H](c2ccc(C#N)cc2)O[C@@H](c2ccc(C#N)cc2)O1 | 1.55 | 0.149 (inactive) | -2.93 (inactive) | 1.01 (inactive) | 3.36 | 0.554 (inactive) | 0.314 | 0.747 | 1.06 | 0.11
2 | CC[C@@H](c1ccccc1)n1c(=O)n2n(c1=O)[C@H]1[C@H](O)[C@@H]3O[C@@H]3C(=NOCC=C(C)CCC=C(C)C)[C@H]1CC2 | 1.23 | 0.676 (inactive) | 0.052 (inactive) | 1.28 (inactive) | 1.54 | -0.327 (inactive) | -0.137 | 1.33 | 0.955 | 0.14
3 | COC(=O)CC1OC1[C@H](C)[C@@H](OC)C(C)C (stereo not given in full) | 0.12 | -0.132 (inactive) | -4.41 (inactive) | 1.24 (inactive) | -0.481 | 0.453 (inactive) | 0.121 | 0.291 | -0.556 | -0.151
4 | COc1ccc(-c2nc3c(c4c2C[C@H](C)OC4)CN(CCC(C)C)CC3)cc1 | 1.31 | 0.382 (inactive) | -0.692 (inactive) | 0.0635 (inactive) | 1.5 | 0.618 (inactive) | -0.142 | 0.501 | 0.982 | 0.167
5 | C#CCCCON=C1C[C@@H](O)[C@@H](O)[C@@H]2[C@@H]3C(=O)N(Cc4ccccc4)C(=O)[C@@H]3CC[C@H]12 | 0.0491 | -0.609 (inactive) | -0.216 (inactive) | -1.49 (inactive) | -0.172 | -0.0603 (inactive) | -0.0294 | 0.407 | 0.297 | -0.102
6 | CC(C)(C)N1C(=O)[C@H]2[C@H]3[C@H](O)[C@H](O)CC(=NOCc4ccccc4)[C@@H]3CC[C@H]2C1=O | 0.966 | -1.86 (inactive) | -0.752 (inactive) | -0.715 (inactive) | 1.16 | -0.207 (inactive) | -0.0574 | 0.524 | 0.63 | 0.328
7 | N#Cc1ccc(NN2C(C(O)c3cc(C(F)(F)F)cc(C(F)(F)F)c3)C=CC3C(=O)N(c4ccccc4)C(=O)C32)cc1 (stereo not given) | 1.34 | 0.628 (inactive) | 0.817 (inactive) | 4.19 (inactive) | 3.45 | -1.55 (inactive) | 0.135 | 0.0695 | 1.05 | 0.0731
8 | CCN(CC)c1ccc(N2CC=CC34O[C@@H]5/C=C\CCC(C)OC(=O)C5[C@H]3C(=O)N(CCCO)[C@@H]4C2=O)cc1 (stereo not given in full) | -1 | 0.664 (inactive) | -0.0895 (inactive) | 0.928 (inactive) | 0.964 | 0.0591 (inactive) | -0.143 | -0.686 | -0.397 | -0.27
9 | COCCCNC(=O)[C@@]1(Sc2ccc(C)cc2)CC(=O)N(Cc2ccccc2)[C@@H]1c1ccc(CO)cc1I | 0.785 | -1.69 (inactive) | -2.82 (inactive) | 0.999 (inactive) | 0.936 | 0.248 (inactive) | 0.556 | -1.53 | -1 | 0.0097
10 | CC1CC/C=C\[C@H]2OC34C=CCN(Cn5nnc6ccccc65)C(=O)[C@H]3N(CCO)C(=O)[C@@H]4C2C(=O)O1 (stereo not given in full) | 0.754 | -1.71 (inactive) | -1.64 (inactive) | -1.99 (inactive) | 3.32 | 2.92 (inactive) | -0.0819 | -1.08 | -0.695 | -0.424
11 | CCCCCN1CC=CC23O[C@@H]4C=CCOC(=O)[C@@H]4[C@H]2C(=O)N(CCCCCCO)[C@@H]3C1=O (stereo not given in full) | -0.0856 | -0.44 (inactive) | -0.183 (inactive) | -0.291 (inactive) | 0.865 | 0.0293 (inactive) | -0.0436 | -1.38 | -0.973 | -0.254
12 | CC(CCN1CCc2nc(-c3ccccc3)c(-c3ccccc3)cc2C1)=NOC[C@@H](C)[C@H](OCc1ccccc1)C(C)C | -0.299 | -0.511 (inactive) | -1.17 (inactive) | -3.43 (inactive) | 0.628 | -0.518 (inactive) | -0.195 | -0.179 | -2.07 | -0.25
13 | CCOC(=O)CCN1C(=O)[C@H]2[C@H]3[C@H](O)C=CC(=O)[C@@H]3CC[C@H]2C1=O | 0.0492 | 0.595 (inactive) | 0.361 (inactive) | 1.42 (inactive) | 0.215 | 0.399 (inactive) | -0.239 | 0.641 | 0.629 | 0.0439
14 | CO[C@@H]1COC(=O)[C@@H]2CCCN2C(=O)[C@@H](C)COC(=O)[C@H](COCc2ccccc2)NC(=O)CC=C[C@H]1C | 0.705 | 0.953 (inactive) | 0.263 (inactive) | 0.458 (inactive) | 0.445 | -1.99 (inactive) | -0.236 | 0.529 | 0.554 | -0.198
15 | CN1C(=O)C2C=CC(C(O)c3ccc(I)cc3)N(NC(=O)OC(C)(C)C)C2C1=O (stereo not given) | 0.896 | 0.725 (inactive) | -0.424 (inactive) | 0.931 (inactive) | 3.21 | -1.07 (inactive) | 0.0607 | 0.17 | 1.04 | 0.157
16 | COC(=O)C1=C(C)[C@@H](O)[C@@H](C)[C@H](c2c(OC)c(OC)c(C)c(OC)c2OC)O1 | -0.462 | 0.645 (inactive) | 0.629 (inactive) | -0.22 (inactive) | -0.166 | 0.164 (inactive) | -0.142 | 0.461 | 0.105 | -0.106
17 | C=CC[C@@H]1C=C[C@H](ON=C[C@@H](OC)[C@H](C)C=CCC(=O)OC)[C@@H](CO)O1 | 0.325 | 0.78 (inactive) | 0.173 (inactive) | 0.634 (inactive) | 0.485 | 0.23 (inactive) | -0.124 | 0.471 | -0.39 | 0.0129
18 | CO[C@@H]1COC(=O)CCC[C@@H](C)[C@H](OC)COC(=O)[C@H](Cc2ccccc2)NC(=O)CC=C[C@H]1C | -0.256 | 0.449 (inactive) | -0.529 (inactive) | -0.341 (inactive) | -2.01 | 0.0728 (inactive) | -0.178 | 0.76 | -1.25 | -0.127
